In PubChem BioAssay:
Active and inactive are the calls of the source.

Legend:
[1] = test system: Plasmodium falciparum Sir2 (PF13_0152, Sir2A); assay: Plasmodium falciparum Sir2A binding compounds – biochemical, small-molecule microarray, 635 nm fluorescence, primary screen (AID 1098); conditions: fluorescence 635 nm, higher = more signal;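 also: score merges spot fluorescence intensity with its signal-to-noise ratio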
[2] = probe aDKK1 binding to arrayed compounds – biochemical, biotinylated probe, 635/667 nm fluorescence, primary screen (AID 1099); conditions: small-molecule microarray, higher = more signal;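 also: score merges 667nm spot fluorescence with signal to noise across triplicate slides; reference of the scale not given here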
[3] = probe aCHRDL2 binding to arrayed compounds – biochemical, biotinylated probe, 635/667 nm fluorescence, primary screen (AID 1100); conditions: small-molecule microarray, higher = more signal
[4] = change in splice reporter luminescence, either direction, cell-based, HEK293, spliceosome inhibition project, primary screen (AID 1101); conditions: HEK293 splicing luciferase reporter, 24 h, higher = more signal, called active from +8 up or from −8 down;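 also: HEK293 cells carrying a splicing-competent luciferase reporter gene; test concentration not given here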
[5] = target: Fibroblast growth factor 10 (Homo sapiens) (UniProt O15520); assay: compounds binding fibroblast growth factor 10 – biochemical, small-molecule microarray, 635 nm fluorescence, primary screen (AID 1102); conditions: FGF10 binding, fluorescence 635 nm, higher = more signal
Sequence of Fibroblast growth factor 10 (Homo sapiens) (O15520 whole entry, looked up): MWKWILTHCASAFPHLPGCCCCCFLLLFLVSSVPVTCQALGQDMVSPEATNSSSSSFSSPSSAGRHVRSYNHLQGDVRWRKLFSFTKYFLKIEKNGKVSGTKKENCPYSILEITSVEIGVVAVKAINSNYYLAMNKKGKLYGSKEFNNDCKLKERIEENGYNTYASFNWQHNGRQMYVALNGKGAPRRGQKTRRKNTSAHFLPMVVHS

[6] = test system: glycogen synthase kinase-3 (GSK3A per assay name; protocol says GSK3B); assay: compounds binding glycogen synthase kinase-3 – biochemical, small-molecule microarray, 635 nm fluorescence, GSK3A, primary screen (AID 1103); conditions: fluorescence 635 nm, higher = more signal; also: the record names both GSK3A and GSK3B
[7] = target: Epidermal growth factor receptor (Homo sapiens) (UniProt P00533); assay: compounds binding epidermal growth factor receptor – biochemical, small-molecule microarray, 635 nm fluorescence, primary screen (AID 1104); conditions: EGFR binding, higher = more signal;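 also: score merges 667 nm emission intensity with spot signal to noise over triplicate slides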
Sequence of Epidermal growth factor receptor (Homo sapiens) (P00533 whole entry, looked up): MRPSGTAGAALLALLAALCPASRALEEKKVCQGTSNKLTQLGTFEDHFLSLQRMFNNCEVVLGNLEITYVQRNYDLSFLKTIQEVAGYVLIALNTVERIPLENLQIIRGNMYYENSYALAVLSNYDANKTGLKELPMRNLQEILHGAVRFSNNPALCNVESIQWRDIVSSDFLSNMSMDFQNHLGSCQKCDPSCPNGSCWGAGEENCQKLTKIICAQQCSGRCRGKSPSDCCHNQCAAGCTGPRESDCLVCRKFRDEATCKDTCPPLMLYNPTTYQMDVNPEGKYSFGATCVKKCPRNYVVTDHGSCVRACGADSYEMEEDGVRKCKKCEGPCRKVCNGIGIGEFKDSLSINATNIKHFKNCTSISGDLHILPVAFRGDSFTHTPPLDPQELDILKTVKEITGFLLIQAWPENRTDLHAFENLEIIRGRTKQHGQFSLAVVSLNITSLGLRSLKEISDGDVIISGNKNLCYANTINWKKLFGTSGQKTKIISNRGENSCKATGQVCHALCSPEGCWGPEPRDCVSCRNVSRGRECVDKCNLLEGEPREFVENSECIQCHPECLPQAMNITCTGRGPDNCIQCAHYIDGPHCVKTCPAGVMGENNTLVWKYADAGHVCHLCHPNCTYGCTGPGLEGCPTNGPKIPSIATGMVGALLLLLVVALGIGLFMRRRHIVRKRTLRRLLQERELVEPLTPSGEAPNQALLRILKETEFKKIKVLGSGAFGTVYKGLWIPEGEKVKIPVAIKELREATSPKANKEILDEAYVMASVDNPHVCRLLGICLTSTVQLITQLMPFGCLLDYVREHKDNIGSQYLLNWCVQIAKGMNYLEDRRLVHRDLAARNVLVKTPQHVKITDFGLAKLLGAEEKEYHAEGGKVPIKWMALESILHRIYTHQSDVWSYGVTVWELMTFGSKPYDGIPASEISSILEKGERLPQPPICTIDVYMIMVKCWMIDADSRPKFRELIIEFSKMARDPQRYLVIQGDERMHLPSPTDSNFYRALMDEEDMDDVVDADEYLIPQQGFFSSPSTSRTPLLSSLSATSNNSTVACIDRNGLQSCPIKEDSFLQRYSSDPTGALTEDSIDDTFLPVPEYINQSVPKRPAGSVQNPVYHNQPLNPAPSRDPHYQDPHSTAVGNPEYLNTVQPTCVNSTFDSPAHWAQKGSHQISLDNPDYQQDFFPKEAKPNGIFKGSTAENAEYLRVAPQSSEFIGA

[8] = target: Follistatin-related protein 3 (Homo sapiens) (UniProt O95633); assay: compounds binding follistatin-related protein 3 – biochemical, small-molecule microarray, 635 nm fluorescence, primary screen (AID 1105); conditions: FSTL3 binding, higher = more signal;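 also: score merges emission near 667 nm and signal to noise per printed spot across three slides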
Sequence of Follistatin-related protein 3 (Homo sapiens) (O95633 whole entry, looked up): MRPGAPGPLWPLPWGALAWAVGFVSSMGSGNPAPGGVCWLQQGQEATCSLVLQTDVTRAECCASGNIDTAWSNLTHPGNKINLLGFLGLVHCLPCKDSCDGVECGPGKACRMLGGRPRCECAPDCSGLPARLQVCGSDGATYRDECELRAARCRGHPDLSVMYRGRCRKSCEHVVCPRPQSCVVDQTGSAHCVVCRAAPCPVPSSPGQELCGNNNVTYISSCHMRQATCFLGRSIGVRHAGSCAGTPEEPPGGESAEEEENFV

[9] = target: Dickkopf-related protein 1 (Homo sapiens) (UniProt O94907); assay: small molecules binding DKK1 protein – biochemical, small-molecule microarray, 635 nm fluorescence scan, primary screen (AID 1106); conditions: higher = more signal;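 also: score merges emission near 667 nm with signal to noise over three replicate slides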
Sequence of Dickkopf-related protein 1 (Homo sapiens) (O94907 whole entry, looked up): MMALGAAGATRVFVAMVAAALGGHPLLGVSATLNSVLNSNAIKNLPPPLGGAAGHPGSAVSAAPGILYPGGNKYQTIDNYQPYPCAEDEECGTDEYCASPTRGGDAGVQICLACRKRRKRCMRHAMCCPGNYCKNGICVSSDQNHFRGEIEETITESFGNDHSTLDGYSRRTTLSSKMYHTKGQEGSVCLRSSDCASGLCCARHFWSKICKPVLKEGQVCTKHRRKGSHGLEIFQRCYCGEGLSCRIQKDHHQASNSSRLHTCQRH

[10] = test system: Inhibin beta A chain (activin A); assay: small molecules binding activin A – biochemical, small-molecule microarray, 635 nm fluorescence scan, primary screen (AID 1107); conditions: INHBA, higher = more signal;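 also: mouse activin A protein probed at 4.33 µg/mL on printed slides; score merges bound-protein fluorescence near 667 nm with spot signal-to-noise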

SMILES | composite z-score [1] | composite z-score [2] | composite z-score [3] | z-score [4] | composite z-score [5] | composite z-score [6] | composite z-score [7] | composite z-score [8] | composite z-score [9] | composite z-score [10]
Cc1cc2c(c(=O)o1)[C@H](O)[C@H]1O[C@H]1C2=O | 0.412 | -0.178 | -0.245 | -0.331 (inactive) | 0.88 | 0.191 | 0.0205 | -0.139 | -0.0438 | 0.623
N#Cc1ccc(NN2C(C(O)c3cc(C(F)(F)F)cc(C(F)(F)F)c3)C=CC3C(=O)N(c4ccccc4)C(=O)C32)cc1 (stereo not given) | 0.666 | 0.175 | 1.04 | 0.628 (inactive) | 1.03 | 1.28 | 0.292 | 1.02 | -0.62 | 0.733
CCOC(=O)C[C@H]1[C@H](OC(=O)c2cc3ccccc3oc2=O)[C@@H](NC(=O)c2ccc3ccccc3n2)c2cc(OCCCO)ccc2N1C(=O)c1ccccc1 | 0.564 | 0.414 | -0.0652 | -0.38 (inactive) | 1.4 | 0.439 | 0.344 | 0.948 | 1.04 | 0.513
COC(=O)[C@@H]1CC[C@H](C)[C@@H](c2ccc(C)cc2)N1C(=O)c1ccc(C=NOC(C)CN2CCCCc3nc(C)c(C)cc32)cc1 (stereo not given in full) | 0.775 | -0.136 | 0.174 | -0.423 (inactive) | 0.127 | -0.626 | 0.598 | 0.0406 | 0.323 | 1.49
O=C1[C@H]2[C@H]3[C@H](O)[C@H](O)CC(=NOCc4ccccc4)[C@H]3CC[C@H]2C(=O)N1c1ccc(F)cc1F | -0.183 | -0.268 | -0.675 | -0.772 (inactive) | 0.266 | 0.167 | 0.534 | -0.0913 | 0.0949 | -0.364
COC(=O)[C@@]1(Cc2ccccc2)[C@H]2c3cc(C(=O)N4CCCC4)n(Cc4ccccn4)c3C[C@H]2CN1C(=O)c1ccccc1 | 1.54 | 1.52 | 1.31 | -2.15 (inactive) | 1.37 | 1.3 | 0.204 | 1.41 | 0.166 | 0.456
NC(=O)NCC#Cc1ccc2c(c1)[C@]1(C(=O)N2)[C@H](c2ccc(O)cc2)N2[C@H](c3ccccc3)[C@H](c3ccccc3)OC(=O)[C@H]2[C@@H]1C(=O)N1CCCCCCC1 | 1.08 | 1.8 | 1.08 | 0.445 (inactive) | 0.593 | -0.018 | 0.356 | 1.28 | 0.408 | 1.4
